Assay outcomes deposited in PubChem by National Center for Advancing Translational Sciences (NCATS).
Only a selection was taken, and hits are over-represented in it overall.
TDP1 cell CPT = growth inhibition of DT40 Tdp1-/-;hTDP1 cells with camptothecin (screen for TDP1 inhibitors); chicken DT40 Tdp1-/-;hTDP1 cells + 20 nM CPT, ATP luminescence, 48 h; Potency, µM (titrated, usually from 46.2 µM), inactives show at the highest dose activity change, negative = growth inhibition, usual class: inhibitors; actives 12% (n = 420,000); also: potency is read from the fitted curve at half-maximal effect; nearly all actives have a fitted effect of over 55% in size
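Cell growth measured by CellTiter-Glo luminescence after a minimum 48 h, 37 C compound exposure with 20 nM CPT in Tdp1-knockout DT40 cells stably expressing hTDP1, seeded 400/well; qHTS titration format.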
HT1080 IDH1KD tx = kills HT-1080 cells with IDH1 knockdown; HT-1080 IDH1 knockdown viability, ATP luminescence, 48 h; actives 2% (n = 360,000); Potency, µM (series often up to 46.1 µM), for the others: top-dose activity, negative = toxicity, usual class: cytotoxic;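 also: potency is read from the fitted curve at half-maximal effect; 0% = DMSO wells and -100% = cell-free medium wells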
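Assay cells: HT-1080 with IDH1 knockdown, 750 per well, RPMI/5% FBS. Exposure: 48 h at 37 °C following 2 h pre-incubation. Read: CellTiter-Glo luminescence; fitted concentration-response, curve class assigned.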
IL1B secr inh = inhibitors of inflammasome signaling (IL-1 beta secretion). activity change, % at 57.5 µM. THP-1 LPS/ATP IL-1B secretion, AlphaLISA, 16 h; active compounds read low. actives 4.7% (n = 360,000). AID 743279; in the data active = activity change below about -50%; inconclusive = mostly about -30% to -49%
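THP-1 cells pretreated 1 hr with compounds (up to 57.5 uM final), then stimulated with LPS (250 ng/mL final) plus ATP (1.25 mM final); secreted IL-1B measured by AlphaLISA after 16 hr, decreased signal indicating inhibition.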
ALOX12 inh = blocks human arachidonate 12S-lipoxygenase | Potency, µM (doses to about 108 µM), without a hit: at the top dose activity change, negative = inhibition, most hits filed as inhibitors | purified 12hLO, xylenol orange hydroperoxide absorbance | P18054 | actives 1.1% (n = 580,000); also: potency is read from the fitted curve at half-maximal effect
Target sequence (P18054 whole entry, looked up): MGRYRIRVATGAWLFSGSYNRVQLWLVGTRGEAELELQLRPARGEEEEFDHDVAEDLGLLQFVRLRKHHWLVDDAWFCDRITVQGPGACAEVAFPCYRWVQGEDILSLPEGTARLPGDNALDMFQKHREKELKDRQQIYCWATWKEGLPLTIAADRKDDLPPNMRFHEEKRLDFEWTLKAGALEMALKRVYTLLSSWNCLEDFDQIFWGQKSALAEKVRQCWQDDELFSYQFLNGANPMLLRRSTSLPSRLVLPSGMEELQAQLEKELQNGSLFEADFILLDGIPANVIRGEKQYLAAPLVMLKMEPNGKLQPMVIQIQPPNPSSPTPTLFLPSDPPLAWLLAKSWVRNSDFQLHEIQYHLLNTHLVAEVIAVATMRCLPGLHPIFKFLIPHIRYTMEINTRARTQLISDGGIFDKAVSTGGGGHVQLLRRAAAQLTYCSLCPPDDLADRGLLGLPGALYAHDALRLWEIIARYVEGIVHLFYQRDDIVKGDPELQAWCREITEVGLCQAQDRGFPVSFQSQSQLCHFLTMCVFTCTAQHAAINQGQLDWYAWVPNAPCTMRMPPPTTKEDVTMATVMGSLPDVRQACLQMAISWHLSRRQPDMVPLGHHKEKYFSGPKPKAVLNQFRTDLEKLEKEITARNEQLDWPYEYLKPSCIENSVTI
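Hydroperoxide product was detected by ferrous iron/xylenol orange as the 573 to 405 nm absorbance ratio. Arachidonic acid at 40 uM (final) was turned over for 30 min at room temperature by 150 nM human 12hLO, pH 7.0 Hepes buffer, after 15 min compound preincubation.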
HT1080NT lethal = kills 2HG-producing HT-1080-NT fibrosarcoma cells. HT-1080-NT fibrosarcoma viability, CellTiter-Glo ATP luminescence, 48 h. Potency, µM (series often up to 46.1 µM), inactives show at the top dose activity, negative = less viability, most hits filed as cytotoxic. actives 1.6% (n = 360,000);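 also: NT is the 2HG producing partner of a matched IDH1 knockdown line; potency is read from the fitted curve at half-maximal effect; 0% = DMSO-treated cells and -100% = media-only wells without cells; nearly all actives have a fitted effect of over 55% in size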
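750 cells/well, RPMI + 5% FBS; 2 h settle, compound pin-transfer, 48 h at 37 degrees C. CellTiter-Glo 10 min RT, luminescence. Normalized to DMSO and media-only wells.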
DT40 TDP1 no CPT = qHTS for Inhibitors of human tyrosyl-DNA phosphodiesterase 1 (TDP1): qHTS in cells in absence of CPT. DT40 Tdp1-/- hTDP1 cells, no CPT, ATP luminescence, 48 h. Potency, µM (series often up to 46.2 µM), for inactives: at the highest dose activity change, negative = growth inhibition, hits mostly inhibitors. actives 15% (n = 420,000); also: potency is read from the fitted curve at half-maximal effect; nearly all actives have a fitted effect of over 55% in size
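Camptothecin absent (DMSO only). Human TDP1-complemented DT40 knockout cells, 400 cells/well, 37 °C for minimum 48 hr; ATP measured via CellTiter-Glo, 30 min dark incubation, luminescence.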
* = called active by the depositor; i = inactive; ? = inconclusive; . = not tested or not shown; [ ] = dose if it differs, or a comment. Unless noted, calls follow the shape of the dose curve; as a rule, active = well fitted curve in the direction sought with a large enough effect; inconclusive = small, poorly fitted or top-dose-only effect, or another doubt; inactive = no such curve, though single readings can be large; an effect the other way counts as inactive or inconclusive. Unless noted, % is scaled to controls: 0 for no effect and ±100 for the full control effect.

SMILES	TDP1 cell CPT	HT1080 IDH1KD tx	IL1B secr inh	ALOX12 inh	HT1080NT lethal	DT40 TDP1 no CPT
CC(=O)Oc1ccc(N(C(C)=O)S(=O)(=O)c2ccc(C)cc2)c2ccccc12	5.2µM*	?	35	28%	?	5.2µM*
CCc1noc(-c2cn(C3CCN(C(=O)c4ccc(OC(F)(F)F)cc4)CC3)nn2)n1	.	.	.	10%	.	.
O=C(Oc1ccccc1)N1CCC2(CCCN(c3ccc(-c4ccccc4)cc3)C2)CC1	12%	.	.	-5%[57.4 µM]	.	-28%
CCNC(=O)c1cc2c(c(-c3cccc(-c4ccccc4F)c3)n1)[C@@H](CCO)N(C(=O)CC)C2	?	-8%	-11	?	-6%	?
Cc1cc(C)n(CC(=O)NNC(=O)COc2ccc(F)cc2Br)n1	-4%	0%	5	-6%	-1%	-29%
CCN1C(=O)c2ccccc2S(=O)c2ccc(C(=O)N3CCCC3)cc21 (stereo not given)	-10%	-7%	-11	-6%	12%	?
O=C(NCCC1CCCCN1S(=O)(=O)c1ccccc1)C(=O)Nc1ccc(F)cc1 (stereo not given)	?	-3%	?	37%	3%	?
COc1cc(CNC(=O)c2cc3cn(C(C)C)cc3s2)cc(OC)c1	.	.	.	21%	.	.
COC(=O)Cn1c(C)nc([N+](=O)[O-])c1Br	-30%	13%	?	2%	9%	?
COc1cc(CNCCCN2CCOCC2)c(Br)cc1OCC(=O)Nc1ccccc1C	?	-19%	-55*	4%	-25%	?
CN(C)C1=NC[C@H](Cc2ccccc2)N1CCC1CCCC1	21µM*	-14%	-4	-4%	-14%	?
O=C(Cc1csc2ccccc12)NCC1CC1	10%	0%	-1	?	10%	-7%
CCCn1c(=O)n(CC(=O)NC2(c3noc(C)n3)CCCC2)c2ccccc21	.	.	.	9%	.	.
CC(C)N(C(=O)[C@H]1C[C@H](CC(=O)NCC23CC4CC(CC(C4)C2)C3)C(=O)N2CCc3c([nH]c4ccc(Cl)cc34)[C@]12C)C(C)C	18µM*	?	-75*	-17%	?	13µM*
CCN(CC)C(=O)Cn1c(=O)n(CCCCCC(=O)NCc2ccccc2)c(=O)c2sccc21	-4%	.	.	-16%	.	-18%
C=CCNC(=S)N/N=C/c1ccc(Cl)cc1Cl	.	.	.	56%	.	.
Cc1cccc2sc(N(CCN(C)C)C(=O)C3CCN(S(=O)(=O)c4cccs4)CC3)nc12	?	-11%	-61*	?	-9%	18µM*
CC(COc1ccc(F)cc1)CN1CCC(C(O)(c2ccccc2)c2ccccc2)CC1 (stereo not given)	.	.	.	0%	.	.
CN(C)CCNC(=O)c1cccc2ccc(-c3ccc(-c4ccccc4)cc3)nc12	?	?	-57*	40µM*	-4%	?
O=C(/C=C/NC1CCN(Cc2ccccc2)CC1)C(F)(F)F	.	.	.	19%	.	.
CC(=O)Nc1ccc(C2(C(=O)NCc3ccc(F)cc3Cl)CCC2)cc1	.	.	.	24%	.	.
O=C(Nc1ccc2oc(-c3ccccc3Cl)nc2c1)c1cncc(Br)c1	7.3µM*	-9%	-24	0%	?	12µM*
CCn1c(C)nc2cc(C(=O)N/N=C/c3cccc(OC)c3O)ccc21	?	?	166	?	-28%	?
O=C(NCc1ccncc1)c1csc([C@@H]2O[C@H](CO)[C@@H](O)[C@H]2O)n1	2.1µM*	?	0	?	9%	2.3µM*
C=C1CCN([C@@H](Cc2ccccc2)C(=O)NCCCc2ccccc2)S(=O)(=O)c2ccccc21	23µM*	-8%	4	-3%	-9%	?
SMILES	TDP1 cell CPT	HT1080 IDH1KD tx	IL1B secr inh	ALOX12 inh	HT1080NT lethal	DT40 TDP1 no CPT
Cc1ccc(C(=O)N2CCCCCCNC(=O)[C@@H]3CCC[C@@H]32)s1	.	.	.	29%	.	.
COc1cc(C(=O)/C=C/c2ccc(SC)cc2)ccc1O	.	.	.	40µM*	.	.
CCc1nc2c(OCc3ccc(F)c(F)c3)cccn2c1N(C)C(=O)C1CC1	21µM*	-2%	10	?	10%	?
O=C(C=C(O)c1ccc(Cl)cc1)C(=O)NNC(=O)C(O)(c1ccccc1)c1ccccc1	8%	-12%	-5	14µM*	?	?
CC(Cc1cccnc1)NC(=O)c1cc(COc2ccc(F)cc2Cl)on1 (stereo not given)	21µM*	-9%	-14	9%	0%	23µM*
CCOc1ccc(C(=O)Nc2cccc3ncccc23)cc1Cl	23µM*	-12%	8	10%	10%	?
CCOC(=O)c1ccc(N2C(=O)c3n[nH]c(C)c3C2c2ccc(OCC)cc2)cc1 (stereo not given)	?	.	.	?	.	10µM*
CC1CC2=C(NC(=S)NC2c2ccc(F)cc2)/C(=C/c2ccc(F)cc2)C1 (stereo not given)	?	?	-20	25µM*	10µM*	?
CCOc1ccc(Cn2c(=O)sc3ccccc32)cc1OC	?	-8%	-1	0%	-16%	?
C=CCC[C@@H](Cc1ccc(F)cc1)C(=O)OCCNC(=O)[C@@H](CC=C)CC(=O)N(CCO)Cc1ccccc1	21µM*	-8%	-61*	-12%	-13%	21µM*
COc1ccc(NC(=O)c2oc3ccccc3c2NC(=O)Cc2coc3ccc(C)cc23)cc1	-24%	.	.	3%	.	?
O=C(CSC1=NS(=O)(=O)c2ccccc2N1)NCCc1ccccc1	13%	6%	10	-14%	3%	0%
CCOC(=O)C1=C(C(=O)OCC)C2N(Cc3ccc(Br)cc3)c3ccccc3[C@@]23C[C@@H](C(=O)OC)N(S(=O)(=O)c2ccc(OC)cc2)C3=N1 (stereo not given in full)	.	.	.	-5%	.	.
COc1cc(/C=N/NC(=O)c2ccc(-c3ccccc3)cc2)cc(OC)c1OC	21µM*	-10%	-20	-7%	0%	?
CN1CC(=O)N(C2CNC2)Cc2c1ncnc2N1CCCCC1	.	.	.	69%	.	.
CSc1ccccc1C(=O)NCCOc1ccccc1C	?	1%	-11	0%	1%	?
Cc1ccc(-n2ncc(C(=O)NCCN3CCC(Cc4ccccc4)CC3)c2C2CCN(C(=O)OC(C)(C)C)CC2)cc1	4.6µM*	.	.	?	.	2.9µM*
CC(C)[C@@H]1CN(C(=O)CCn2ccc(=O)[nH]c2=O)C[C@H]1NS(C)(=O)=O	.	.	.	6%	.	.
Cc1c2cnn(CC(=O)N3CCOCC3)c(=O)c2c(C)n1Cc1ccc(F)cc1	.	.	.	40%	.	.
COCCOCCOCCOC	.	.	.	10%[176 µM]	.	.
CC(=O)OCC(=O)[C@@]1(O)CC[C@H]2[C@@H]3CCC4=CC(=O)C=C[C@]4(C)[C@@]3(F)[C@@H](O)C[C@@]21C	-21%	11%	-56*	16%	23%	2%
